Growth inhibition data for 9 compounds are collected here from PubChem BioAssay (NCI).

SMILES strings stand for the structures. The panel holds about 79,000 compounds, 15% with a hit somewhere; the sample as a whole holds those more often. Unmarked numbers belong to inactive results. Calls of active or inactive are those of the source. Rule as the data show it: active = growth inhibition above about 70%; inactive = the rest.

Assay [1] in a line: NCI Yeast Anticancer Drug Screen. Data for the rad50 strain (AID 155).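 Also: 0% = growth of vehicle-only cultures of the same strain.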 The note with it: S. cerevisiae rad50 strain growth inhibition, hits give high values. The essentials:
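Compounds were tested on a yeast strain with an engineered DNA damage repair alteration; the reported value is growth inhibition normalised to vehicle treatment.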

Assay [2] can be described thus: NCI Yeast Anticancer Drug Screen. Data for the mec2-1 strain (AID 157). The note with it: S. cerevisiae mec2-1 strain, hits give high values. A digest of the protocol: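 Using mec2-1 yeast: add compound, measure growth, express inhibition versus vehicle-treated cultures.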
Assay [3] in a line: NCI Yeast Anticancer Drug Screen. Data for the sgs1 mgt1 strain (AID 161).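 Also: 0% = growth of cultures given vehicle only.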 The following applies: S. cerevisiae sgs1 mgt1 strain, hits give high values. A digest of the protocol:
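This yeast growth screen uses a strain with defined DNA-repair lesions; compound-treated growth is compared with vehicle-treated growth.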

A short description of assay [4]: NCI Yeast Anticancer Drug Screen. Data for the cln2 rad14 strain (AID 165).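 Also: 0% = growth equal to vehicle treated cultures.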 The following applies: S. cerevisiae cln2 rad14 strain, hits give high values. A digest of the protocol: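 Yeast strain cln2 rad14, bearing defects in cell cycle control and DNA repair, serves as the test system; values reflect growth inhibition compared with vehicle.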
A short description of assay [5]: NCI Yeast Anticancer Drug Screen. Data for the bub3 strain (AID 167). The following applies: S. cerevisiae bub3 mutant strain, hits give high values. The essentials:
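Growth of a checkpoint-deficient yeast mutant is measured after compound exposure. Values represent inhibition relative to vehicle.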

A short description of assay [6]: NCI Yeast Anticancer Drug Screen. Data for the mlh1 rad18 strain (AID 175). The following applies: S. cerevisiae mlh1 rad18 strain growth inhibition, hits give high values. A digest of the protocol:
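Steps: expose repair-defective yeast to compound; measure growth; express inhibition against vehicle-treated controls.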

[7] abbreviates: at 5.0 µM (retest, dose inferred, filed as 0.5).
Setting [8] is: at 50.0 µM (retest, dose inferred, filed as 5.0).

Turning to `COc1ccc(C2SCC(=O)N2c2nncs2)cc1` (configuration not stated), the growth inhibition in assay [1] (setting [7]) is -1%; in assay [1] (setting [8]) it was 5%; in assay [1] (at 50.0 µM) it was 50.1%; in assay [2] (setting [7]), -3%; in assay [2] (setting [8]) it was 1%; in assay [2] (at 50.0 µM), 3.55%. The growth inhibition in assay [3] (setting [7]) was -1%; in assay [3] (setting [8]), 3%; in assay [3] (at 50.0 µM), 9.5%; in assay [4] (setting [7]), 2%; in assay [4] (setting [8]), 7%; in assay [4] (at 50.0 µM) it was -8.95%. Besides, the growth inhibition is 4% in assay [5] (setting [7]); 12% in assay [5] (setting [8]); 21.7% in assay [5] (at 50.0 µM); 2% in assay [6] (setting [7]); 5% in assay [6] (setting [8]); 13.8% in assay [6] (at 50.0 µM).

`O=C(C(Oc1ccc(Cl)cc1)Oc1ccc(Cl)cc1)N(O)c1ccccc1OCc1ccccc1`: the growth inhibition was 14% in assay [1] (setting [7]); 49% in assay [1] (setting [8]); 66.8% in assay [1] (at 50.0 µM); 3% in assay [2] (setting [7]); 39% in assay [2] (setting [8]); 63% in assay [2] (at 50.0 µM). In addition, the growth inhibition in assay [3] (setting [7]) is 18%; in assay [3] (setting [8]), 45%; in assay [3] (at 50.0 µM), 69.5%; in assay [4] (setting [7]) it was -13%; in assay [4] (setting [8]), 49%; in assay [4] (at 50.0 µM) it was 53.6%. Besides, the growth inhibition in assay [5] (setting [7]) is 6%; in assay [5] (setting [8]) it was 57%; in assay [5] (at 50.0 µM) it was 47.9%; in assay [6] (setting [7]), 11%; in assay [6] (setting [8]) it was 45%; in assay [6] (at 50.0 µM), 71.5% (active).

For `CCN(CC)CCOC(=O)Cc1cccc2c(=O)cc(-c3cccs3)oc12`, the growth inhibition in assay [1] (setting [7]) is 18%; in assay [1] (setting [8]) it was 17%; in assay [1] (at 50.0 µM), 18.7%; in assay [2] (setting [7]) it was 9%; in assay [2] (setting [8]), 16%; in assay [2] (at 50.0 µM) it was -9.35%. Moreover, the growth inhibition in assay [3] (setting [7]) is 14%; in assay [3] (setting [8]), 18%; in assay [3] (at 50.0 µM), -16.4%; in assay [4] (setting [7]) it was 17%; in assay [4] (setting [8]) it was 17%; in assay [4] (at 50.0 µM), 8.25%. Also, the growth inhibition in assay [5] (setting [7]) was 4%; in assay [5] (setting [8]), 14%; in assay [5] (at 50.0 µM), -20.6%; in assay [6] (setting [7]), 10%; in assay [6] (setting [8]), 16%; in assay [6] (at 50.0 µM), -36%.

In the case of `CCC(c1ccc(O)c(C2CCCCC2)c1)C(CC)c1ccc(OC(=O)c2ccccc2)c(C2CCCCC2)c1` (configuration not stated), the growth inhibition is 0% in assay [1] (setting [7]); -2% in assay [1] (setting [8]); -16.8% in assay [1] (at 50.0 µM); -21% in assay [2] (setting [7]); 10% in assay [2] (setting [8]); -10.8% in assay [2] (at 50.0 µM). The growth inhibition in assay [3] (setting [7]) is -11%; in assay [3] (setting [8]) it was 11%; in assay [3] (at 50.0 µM), -17.1%; in assay [4] (setting [7]) it was -4%; in assay [4] (setting [8]), -8%; in assay [4] (at 50.0 µM), 26.8%. In addition, the growth inhibition is 0% in assay [5] (setting [7]); -6% in assay [5] (setting [8]); 1.15% in assay [5] (at 50.0 µM); -14% in assay [6] (setting [7]); -9% in assay [6] (setting [8]); -8.9% in assay [6] (at 50.0 µM).

With `O=C(Nc1c(Cl)cccc1Cl)Oc1cccc2cccnc12`, the growth inhibition in assay [1] (setting [7]) is 58%; in assay [1] (setting [8]), 97% (active); in assay [1] (at 50.0 µM), 88.5% (active); in assay [2] (setting [7]), 35%; in assay [2] (setting [8]), 98% (active); in assay [2] (at 50.0 µM) it was 90.6% (active). Also, the growth inhibition was 60% in assay [3] (setting [7]); 99% (active) in assay [3] (setting [8]); 90.6% (active) in assay [3] (at 50.0 µM); 20% in assay [4] (setting [7]); 98% (active) in assay [4] (setting [8]); 88% (active) in assay [4] (at 50.0 µM). The growth inhibition is 42% in assay [5] (setting [7]); 96% (active) in assay [5] (setting [8]); 89.4% (active) in assay [5] (at 50.0 µM); 57% in assay [6] (setting [7]); 97% (active) in assay [6] (setting [8]); 88.3% (active) in assay [6] (at 50.0 µM).

Take `N#CC(C#N)=C(c1ccccc1)c1ccccc1`: the growth inhibition in assay [1] (setting [7]) is -8%; in assay [1] (setting [8]), 99% (active); in assay [1] (at 50.0 µM), 97.4% (active); in assay [2] (setting [7]) it was 13%; in assay [2] (setting [8]), 100% (active); in assay [2] (at 50.0 µM), 99.5% (active). In addition, the growth inhibition in assay [3] (setting [7]) is 18%; in assay [3] (setting [8]) it was 99% (active); in assay [3] (at 50.0 µM), 99.4% (active); in assay [4] (setting [7]) it was -33%; in assay [4] (setting [8]), 99% (active); in assay [4] (at 50.0 µM), 99.5% (active). In addition, the growth inhibition in assay [5] (setting [7]) is -6%; in assay [5] (setting [8]), 100% (active); in assay [5] (at 50.0 µM), 99.3% (active); in assay [6] (setting [7]), -4%; in assay [6] (setting [8]), 100% (active); in assay [6] (at 50.0 µM), 99.4% (active).

For the compound `N[C@H](C(=O)O)[C@@H]1CC(Cl)=NO1`, the growth inhibition in assay [1] (setting [7]) is 63%; in assay [1] (setting [8]), 97% (active); in assay [1] (at 50.0 µM), 83.7% (active); in assay [2] (setting [7]), 98% (active); in assay [2] (setting [8]), 96% (active); in assay [2] (at 50.0 µM) it was 89.8% (active). Also, the growth inhibition in assay [3] (setting [7]) was 59%; in assay [3] (setting [8]), 96% (active); in assay [3] (at 50.0 µM), 84.5% (active); in assay [4] (setting [7]) it was 68%; in assay [4] (setting [8]), 96% (active); in assay [4] (at 50.0 µM), 85.2% (active). For the same compound, the growth inhibition in assay [5] (setting [7]) is 68%; in assay [5] (setting [8]) it was 97% (active); in assay [5] (at 50.0 µM), 88.5% (active); in assay [6] (setting [7]), 86% (active); in assay [6] (setting [8]) it was 97% (active); in assay [6] (at 50.0 µM), 84.8% (active).

For `O=C(CCN1CCCCC1)/C(=C\c1ccc(Cl)cc1)c1ccccc1`, the growth inhibition in assay [1] (setting [7]) was 5%; in assay [1] (setting [8]), 95% (active); in assay [1] (at 50.0 µM), 99% (active); in assay [2] (setting [7]) it was 7%; in assay [2] (setting [8]) it was 99% (active); in assay [2] (at 50.0 µM), 99.4% (active). The growth inhibition in assay [3] (setting [7]) was 37%; in assay [3] (setting [8]), 100% (active); in assay [3] (at 50.0 µM), 99.3% (active); in assay [4] (setting [7]) it was 14%; in assay [4] (setting [8]), 91% (active); in assay [4] (at 50.0 µM) it was 99.1% (active). The growth inhibition was 20% in assay [5] (setting [7]); 98% (active) in assay [5] (setting [8]); 99% (active) in assay [5] (at 50.0 µM); 16% in assay [6] (setting [7]); 99% (active) in assay [6] (setting [8]); 99.2% (active) in assay [6] (at 50.0 µM).

As for `Cc1cc(=O)oc2c(C)c3oc(CBr)cc3cc12`, the growth inhibition is -11% in assay [1] (setting [7]); 79% (active) in assay [1] (setting [8]); 54.1% in assay [1] (at 50.0 µM); 4% in assay [2] (setting [7]); 67% in assay [2] (setting [8]); 62.7% in assay [2] (at 50.0 µM). The growth inhibition in assay [3] (setting [7]) was -17%; in assay [3] (setting [8]), 64%; in assay [3] (at 50.0 µM) it was 69.8%; in assay [4] (setting [7]), 32%; in assay [4] (setting [8]), 56%; in assay [4] (at 50.0 µM) it was 66.2%. The growth inhibition was -4% in assay [5] (setting [7]); 67% in assay [5] (setting [8]); 65.4% in assay [5] (at 50.0 µM); -2% in assay [6] (setting [7]); 75% (active) in assay [6] (setting [8]); 63.1% in assay [6] (at 50.0 µM).
